Experimental data reported in the supplement of paper PMC3545927.
Some of the results follow. No count for the full screen is at hand.

Biological target: furin, P09958
Test: furin cleavage Z-score vs untreated control; higher = more cleavage, active = 3.5 or more, inactive = 1 or less, 8 variable residues between constant flanks
How it was run: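 Purified furin digested bead-held 8-mer peptide–cDNA fusions at 1:10 enzyme:substrate in 0.01 ml of 50 mM HEPES pH 7.5 with CaCl2 and NaCl for 7.5, 15 or 30 min. The cleavage Z-score compares sequencing counts of released DNA with furin-free reactions on a log scale, with lowess adjustment and median absolute deviation scaling.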

Chain of furin, P09958 (P09958 whole entry): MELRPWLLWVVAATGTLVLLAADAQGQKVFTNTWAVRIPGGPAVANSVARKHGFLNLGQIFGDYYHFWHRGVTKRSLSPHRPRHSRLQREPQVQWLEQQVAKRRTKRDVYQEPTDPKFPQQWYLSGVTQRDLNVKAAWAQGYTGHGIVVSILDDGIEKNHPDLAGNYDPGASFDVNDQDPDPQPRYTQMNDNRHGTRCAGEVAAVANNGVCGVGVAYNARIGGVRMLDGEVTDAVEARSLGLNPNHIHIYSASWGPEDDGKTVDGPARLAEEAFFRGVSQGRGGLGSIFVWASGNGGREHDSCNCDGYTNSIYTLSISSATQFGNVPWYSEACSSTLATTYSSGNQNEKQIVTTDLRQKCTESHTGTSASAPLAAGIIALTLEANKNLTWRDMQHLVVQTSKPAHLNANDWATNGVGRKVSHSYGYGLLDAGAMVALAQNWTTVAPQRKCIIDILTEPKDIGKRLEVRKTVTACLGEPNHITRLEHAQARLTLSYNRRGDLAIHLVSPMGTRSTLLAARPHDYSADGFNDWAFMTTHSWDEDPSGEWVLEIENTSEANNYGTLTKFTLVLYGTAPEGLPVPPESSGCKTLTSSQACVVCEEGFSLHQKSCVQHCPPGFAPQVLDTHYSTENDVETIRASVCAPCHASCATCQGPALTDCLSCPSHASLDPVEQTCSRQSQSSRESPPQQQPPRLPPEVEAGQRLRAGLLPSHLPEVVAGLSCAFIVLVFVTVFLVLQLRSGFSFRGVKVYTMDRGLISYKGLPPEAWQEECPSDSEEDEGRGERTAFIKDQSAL

| Sequence | furin cleavage Z-score (7.5 min) | furin cleavage Z-score (15 min) | furin cleavage Z-score (30 min) |
| --- | --- | --- | --- |
| CAEPVVCCSMAGNASASA [HC2139] | 0.036 (inactive) | -1.42 (inactive) | 1.07 |
| CAVLDSHYQDAGNASASA [HC1400] | -0.288 (inactive) | -1.98 (inactive) | 0.522 (inactive) |
| CAIERVHKRSAGNASASA [FS-1342] | 6.81 (active) | 7.58 (active) | 7.96 (active) |
| CASDDRLCRSAGNASASA [FS-1484] | -0.386 (inactive) | 0.196 (inactive) | -1 (inactive) |
| CATEHRVCRSAGNASASA [FS-508] | 3.96 (active) | 5.27 (active) | 4.89 (active) |
| CAEYVEIRQVAGNASASA [HC1205] | -0.199 (inactive) | -0.194 (inactive) | 1.29 |
| CARTARAWGKAGNASASA [FS-3102] | -0.427 (inactive) | 0.174 (inactive) | 1.29 |
| CARPEKSVNKAGNASASA [FS-1759] | -1.61 (inactive) | 0.261 (inactive) | -0.528 (inactive) |
| CARTARSTNKAGNASASA [FS-2094] | 5.26 (active) | 7.87 (active) | 5.51 (active) |
| CARFARHVSPAGNASASA [FS-2138] | 10.5 (active) | 9.18 (active) | 9.56 (active) |
| CARTARSEEDAGNASASA [FS-3103] | -1.19 (inactive) | -0.787 (inactive) | 0.992 (inactive) |
| CARTARAVSPAGNASASA [FS-2611] | 5.89 (active) | 8.14 (active) | 7.16 (active) |
| CARAARGTSPAGNASASA [FS-2633] | -0.591 (inactive) | -1.01 (inactive) | 1.21 |
| CAFTAAVTSPAGNASASA [HC1057] | -0.794 (inactive) | -0.905 (inactive) | -0.554 (inactive) |
| CALKAKLMPQAGNASASA [HC1158] | 1.55 | 0.58 (inactive) | -1.58 (inactive) |
| CAVVCGSMSYAGNASASA [HC82] | -0.0603 (inactive) | -1.58 (inactive) | 0.38 (inactive) |
| CALRYRHKRLAGNASASA [FS-1542] | 9.71 (active) | 11.6 (active) | 9.65 (active) |
| CALRDYIPRIAGNASASA [FS-1464] | -0.691 (inactive) | -1.05 (inactive) | -0.313 (inactive) |
| CARFHRACRLAGNASASA [FS-1257] | -0.645 (inactive) | -0.00567 (inactive) | -0.322 (inactive) |
| CALRYRHKRIAGNASASA [FS-1541] | 6.08 (active) | 8.2 (active) | 8.94 (active) |
| CAYCLRKRRMAGNASASA [FS-1664] | 8.61 (active) | 9.15 (active) | 7.84 (active) |
| CAYCLSTGCVAGNASASA [HC997] | -1.15 (inactive) | 0.0405 (inactive) | -1.03 (inactive) |
| CAACLRKLGVAGNASASA [HC1614] | -0.73 (inactive) | -0.95 (inactive) | 1.04 |
| CAYPNRPDRPAGNASASA [FS-110] | -0.325 (inactive) | 0.955 (inactive) | 0.00762 (inactive) |
| CATKKRPRRMAGNASASA [FS-1171] | 7.17 (active) | 8.34 (active) | 8.69 (active) |

| Sequence | furin cleavage Z-score (7.5 min) | furin cleavage Z-score (15 min) | furin cleavage Z-score (30 min) |
| --- | --- | --- | --- |
| CASWERPRRPAGNASASA [FS-876] | -1.15 (inactive) | -0.626 (inactive) | 0.927 (inactive) |
| CAWGRRKARMAGNASASA [FS-1437] | 8.17 (active) | 11.8 (active) | 9.74 (active) |
| CALKRRDRRMAGNASASA [FS-1227] | 12 (active) | 13.4 (active) | 10.3 (active) |
| CAQGCRKDRGAGNASASA [FS-77] | -1.71 (inactive) | 0.374 (inactive) | -0.248 (inactive) |
| CAFERRSFETAGNASASA [FS-2390] | -1.51 (inactive) | -1.58 (inactive) | -0.598 (inactive) |
| CAGMVSKGWRAGNASASA [HC669] | -0.876 (inactive) | 0.139 (inactive) | -1.14 (inactive) |
| CAVIIKLGALAGNASASA [HC629] | 0.217 (inactive) | -0.103 (inactive) | 0.349 (inactive) |
| CASWPCSAHLAGNASASA [HC2488] | 0.993 (inactive) | 0.675 (inactive) | 1.37 |
| CADSEVVTSTAGNASASA [HC2297] | -0.913 (inactive) | 1.6 | 0.0245 (inactive) |
| CAYLVTRHADAGNASASA [HC726] | -0.934 (inactive) | -0.697 (inactive) | -0.629 (inactive) |
| CAMLKRFARMAGNASASA [FS-1036] | 9.66 (active) | 12.7 (active) | 9.59 (active) |
| CAAKRRPRRMAGNASASA [FS-1302] | 7.77 (active) | 7.84 (active) | 6.56 (active) |
| CAYPPKPCGIAGNASASA [HC405] | -0.254 (inactive) | 1.24 | -0.00218 (inactive) |
| CAMEECTQHLAGNASASA [HC36] | 1.8 | 0.851 (inactive) | 0.876 (inactive) |
| CAAAQLAAPGAGNASASA [HC1069] | 0.864 (inactive) | -0.982 (inactive) | -0.549 (inactive) |
| CAAVCCSMSYAGNASASA [HC1983] | -0.929 (inactive) | -0.792 (inactive) | 0.279 (inactive) |
| CARTRRYTLFAGNASASA [FS-2191] | 2.37 | 3.82 (active) | 4.23 (active) |
| CARTRREAPRAGNASASA [FS-2096] | 11.6 (active) | 11.4 (active) | 9.47 (active) |
| CARSRRSEERAGNASASA [FS-3237] | 6.2 (active) | 7.41 (active) | 5.66 (active) |
| CARSRRLQQRAGNASASA [FS-2090] | -1.41 (inactive) | -1.28 (inactive) | -0.156 (inactive) |
| CARTRRPGEPAGNASASA [FS-2835] | -0.179 (inactive) | 0.383 (inactive) | 0.174 (inactive) |
| CARTRRYYLSAGNASASA [FS-3112] | -0.7 (inactive) | 2.33 | 1.85 |
| CARFRRQDVRAGNASASA [FS-2665] | 3.01 | 3.49 | 4.11 (active) |
| CARSQRSEERAGNASASA [FS-2813] | -1.38 (inactive) | -0.785 (inactive) | 0.605 (inactive) |
